# Compound activity deposited in PubChem BioAssay by National Center for Advancing Translational Sciences (NCATS).
# In the library only some 2.6% were active in any assay of this set; here they are far more common.
# Cruzain Triton – inhibitors of Trypanosoma cruzi cruzain with detergent; P25779; Potency, µM, for inactives: max response, negative = inhibition, most hits filed as inhibitors; 200,000 compounds, 0.43% hits; purified cruzain, Z-FR-AMC fluorescence, 0.01% Triton; AID 1478;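 note: plate controls were neutral wells for no effect and buffer without enzyme for full effect; nearly all actives have a fitted effect of over 40% in size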
# Target sequence (P25779 123-467 limits assumed): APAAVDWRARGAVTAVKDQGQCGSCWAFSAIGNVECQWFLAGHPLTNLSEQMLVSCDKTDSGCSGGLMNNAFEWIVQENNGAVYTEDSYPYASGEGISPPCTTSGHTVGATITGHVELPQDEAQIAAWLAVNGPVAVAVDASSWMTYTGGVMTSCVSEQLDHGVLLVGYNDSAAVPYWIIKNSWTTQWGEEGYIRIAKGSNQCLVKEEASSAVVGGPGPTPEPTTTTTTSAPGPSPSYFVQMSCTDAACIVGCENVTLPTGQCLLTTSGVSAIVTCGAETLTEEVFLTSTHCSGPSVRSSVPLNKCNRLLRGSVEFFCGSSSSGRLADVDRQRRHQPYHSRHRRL
#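 Sodium acetate buffer (100 mM, pH 5.5) containing 5 mM DTT and 0.01% Triton X-100 hosted 1.5 nM cruzain and test compound for 15 min at room temperature. Cleavage of 2 uM Z-FR-AMC was then tracked by fluorescence.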
# Cruzain noTriton – cruzain (T. cruzi) inhibition without detergent; purified cruzain, Z-FR-AMC fluorescence, no detergent; 200,000 compounds, 2.3% hits; P25779; Potency, µM, for the others: max response, negative = inhibition, usual class: inhibitors;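 note: plate controls were enzyme without inhibitor for no effect and buffer without enzyme for full effect; nearly all actives have a fitted effect of over 40% in size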
#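 Purified cruzain at 1.5 nM, pre-incubated 15 min with compound at room temperature in 100 mM sodium acetate pH 5.5, 5 mM DTT, 0.00005% Triton X-100. Reaction started with 2 uM Z-FR-AMC; AMC fluorescence increase over 60 s gives rate.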
# The depositor's hits bear a star; ? = inconclusive. Calls come from the whole dose curve; as a rule, active = well fitted curve in the direction sought with a large enough effect; inconclusive = small, poorly fitted or top-dose-only effect, or another doubt; inactive = no such curve, though single readings can be large; an effect the other way counts as inactive or inconclusive. Potency is the fitted concentration of half-maximal effect.
SMILES,Cruzain Triton,Cruzain noTriton
CC(SC1=NCCS1)C(=O)Nc1nnc(-c2ccc(Cl)cc2)s1 (stereo unspecified),-8.2%,-16.0%
CCOc1cc(/C=C/c2cc(C(=O)O)c3ccccc3n2)ccc1O,-9.9%,-10.0%
Cc1ccc(-c2cc(-c3ccccc3O)nc(N/N=C/c3cccnc3)n2)cc1,3.0%,25.1µM*
O=C(NC(=S)Nc1ccc2c(c1)C(=O)c1ccccc1C2=O)c1ccc(F)cc1,0.4%,3.98µM*
Cc1ccc(CSCCNC(=O)/C=C/c2ccc(Cl)cc2)cc1,3.8%,12.6µM*
COCCCN=C1NN=C(c2cc(C)n(-c3ccccc3)c2C)CS1,-6.9%,-4.6%
CN(C)c1ccc(NC(=O)c2cn(-c3ccccc3)nc2-c2cccs2)cc1,-0.7%,?
CCOc1ccc(CNC(=O)c2ccc3c(c2)c(C)c(C)n3Cc2ccc(Cl)cc2)cc1,2.4%,10µM*
Cc1cc(=O)oc2c(CN3CCN(C)CC3)c(O)c(Cl)cc12,-22.4%,?
CCS(=O)(=O)c1c(Nc2cc(C)ccc2C)sc(C(=O)c2ccccc2)c1N,-7.8%,-8.7%
CC(C)CCNC(=O)CN1C(=O)CSc2ccc(S(=O)(=O)N3CCC(C)CC3)cc21,0.7%,9.1%
CCc1cnc2c(c1SCCC(C)C)c(=O)n(C)c(=O)n2C,-4.4%,1.6%
Cc1ccc(CNC(=O)c2ccc3nc4[nH]c5ccccc5c4nc3c2)cc1,-5.8%,25.1µM*
CC(C)C[C@@H](CC(=O)N[C@H](CC(=O)N[C@@H]1CCNC[C@H]1C(=O)N[C@H](CC(=O)N[C@@H](CCC(=O)O)CC(=O)O)Cc1c[nH]c2ccccc12)C(C)C)NC(=O)[C@@H]1CCCC[C@H]1N,-0.2%,-14.3%
O=C1c2ccccc2C(=O)C12OC(c1ccccc1)C1(C(=O)c3ccccc3C1=O)C2c1cccc([N+](=O)[O-])c1 (stereo unspecified),0.1%,7.94µM*
ICCc1ccccc1,7.0%,?
Cc1ccc(OCc2nc(-c3ccc(C(=O)NCCc4ccc(S(N)(=O)=O)cc4)cc3)oc2C)cc1,1.1%,-8.9%
CCOc1ccc(-n2c(SCC(=O)Nc3ccc(OC)cc3)nc3c(c2=O)SCC3)cc1,-1.4%,-5.5%
COc1ccc(C(=O)c2cnc3ccc(C)cc3c2S(=O)(=O)c2ccccc2)cc1,-4.0%,?
O=C(c1ccc2c(c1)N(Cc1cccc(Cl)c1)C(=O)c1ccccc1S2(=O)=O)N1CCC(Cc2ccccc2)CC1,0.7%,-20.6%
CCCCN(CCCC)C(=O)CN(C)S(=O)(=O)c1ccc2c(c1)c(=O)n(C)c(=O)n2C,1.1%,?
COc1ccc(C(C(=O)NC2CCCCC2)N(C(=O)CCl)c2ccc(Cl)cc2)cc1 (stereo unspecified),2.4%,?
CCn1c(=O)c2sccc2n2c(CCC(=O)Nc3ccc(C(C)C)cc3)nnc12,-1.0%,?
COc1ccc(Cl)cc1NC(=O)COC(=O)CNC(=O)c1ccc([N+](=O)[O-])c(C)c1,20µM*,?
O=C(Nc1ccccc1)c1ccc(Nc2c([N+](=O)[O-])cc([N+](=O)[O-])c3ccccc23)cc1,-5.8%,10µM*
SMILES,Cruzain Triton,Cruzain noTriton
CC(Sc1nnc(NC2CCCCC2)s1)C(=O)Nc1ccc2c(c1)C(=O)c1ccccc1C2=O (stereo unspecified),-0.2%,15.8µM*
Cc1cccc(C(=O)N=c2c(C#N)cc3c(=O)n4cccc(C)c4nc3n2Cc2ccco2)c1,8.91µM*,15.8µM*
Cc1cccc(CN2C(=O)c3ccccc3Sc3ccc(C(=O)NCCc4ccccc4)cc32)c1,1.1%,?
CC1=C(C(=O)Nc2ccc(Cl)cc2)C(c2ccc(C(F)(F)F)cc2)n2nnnc2N1 (stereo unspecified),-7.1%,-9.6%
COc1ccc(C2(CNC(=O)C(=O)Nc3ccc(F)cc3)CCCC2)cc1OC,-0.8%,?
Cc1sc(NC(=O)c2cc(-c3ccccc3)nc3ccccc23)c(C(N)=O)c1C,-4.4%,-9.8%
CN(c1ccccc1)S(=O)(=O)c1ccc(NC(=S)NC(=O)C2CC2)cc1,-5.0%,-26.4%
CC[C@@H]1C(c2ccc(F)cc2)=NN(c2ccc(Br)cc2)[C@H]1C(=O)N1CCOC1=O,-5.8%,?
Cn1c(NC(=S)Nc2ccccc2)nc2ccccc21,0.6%,?
COC(=O)c1ccc(CNC(=O)c2ccc(COc3ccccc3)cc2)cc1,-2.2%,10µM*
COC(=O)N/N=C/c1cc(Cl)cc(Cl)c1OCc1ccccc1,-7.4%,-9.7%
COc1ccc(/C=C\C(=O)Oc2cccc(/C=N/NC(=O)Cc3ccc(OC)c(OC)c3)c2)cc1,-10.3%,11.2%
CCOC(=O)c1ccccc1NC(=O)N1CCOc2ccc(Cl)cc21,-0.3%,-6.9%
Cc1c(O)nc(SCC(=O)Nc2ccc3c4c(cccc24)CC3)n(-c2ccccc2)c1=O,-23.2%,?
CC(C)(C)c1ccc(C(=O)NCC(=O)OCC(=O)c2ccc3c(c2)-c2ccccc2C3)cc1,-3.8%,25.1µM*
Cc1cc2cc(CNC(=O)Nc3cccc(Cl)c3)ccc2n1C,2.1%,12.6µM*
CC(=O)c1ccc(NC(=O)CSc2nnc3c(n2)[nH]c2ccccc23)cc1,-12.3%,?
CS(=O)(=O)c1ccc2nc(NC(=O)Nc3ccc(Cl)c(Cl)c3)sc2c1,-7.7%,10µM*
COc1ccc(NC(=O)c2csc3c2CCCC3)cc1,-3.4%,-6.1%
C=CCn1c2ccccc2c2nnc(SC(CC)C(=O)Nc3sc4c(c3C#N)CCCC4)nc21 (stereo unspecified),-3.7%,25.1µM*
Cn1cc(/C=C(\C#N)C(=O)Nc2ncc(Cc3cccc(Cl)c3)s2)c2ccccc21,-6.3%,7.94µM*
N=C1C(c2nc(-c3ccc(F)cc3)cs2)=C(O)CN1CCCN1CCOCC1,-6.1%,-0.3%
CC(=O)Nc1c(C)nn(-c2ccccc2)c1N1CCC(C(=O)NCc2ccccc2Cl)CC1,28.2µM*,15.2%
Cc1nnc(NC(=O)Nc2cccc(Cl)c2)s1,0.9%,-0.5%
C/C(=N\NC(=S)NCCc1ccccc1)c1ccc(C#N)cc1,-6.3%,10µM*
SMILES,Cruzain Triton,Cruzain noTriton
CC(C)CCn1c(SCC(=O)N2CC(=O)Nc3ccccc32)nc2scc(-c3cccs3)c2c1=O,-3.4%,12.6µM*
Cc1ccc(Cl)cc1N1CCN(C(=O)c2ccc(NC(=O)c3nsc4ccccc34)cc2)CC1,2.2%,7.94µM*
CCN(CC)c1ccc(/C=N/Nc2nc3ccccc3[nH]2)cc1,-9.5%,?
COC(=O)c1cc(Cl)ccc1NC(=O)CSc1ncc(S(=O)(=O)c2ccc(Br)cc2)c(=O)[nH]1,25.1µM*,?
Clc1ccc(-c2nnc(SCc3ccon3)o2)c(Cl)c1,-2.8%,-1.9%
Cc1cc(C)c(S(=O)(=O)NCC(c2ccco2)N2CCN(c3ccccc3)CC2)c(C)c1 (stereo unspecified),-6.6%,-0.4%
Cc1csc2nc(-c3cccc(NC(=O)C(C)C)c3)cn12,0.2%,-12.6%
COc1ccc(-c2nc(C(N)=O)c3[nH]c(=O)n(-c4cccc(Cl)c4)c3n2)cc1OC,2.8%,?
COc1ccccc1CCNC(=O)C(=O)NCC(c1ccc2c(c1)OCO2)N1CCOCC1 (stereo unspecified),-0.9%,3.4%
Cc1ccc2[nH]c3c(c2c1)CCC3=O,15.0%,11.6%
O=C(CSc1n[nH]c(-c2ccccc2Cl)n1)N1CCN(c2ccccc2F)CC1,-3.0%,-11.9%
CCOC(=O)C1=C(O)C(=O)N(c2ccc(S(N)(=O)=O)cc2)C1c1ccc(OC)cc1 (stereo unspecified),1.0%,-0.7%
